Screens as filed in PubChem BioAssay.
Only some compounds are listed: those with a hit (about 2.5% of all), similar ones and a draw of the others.
PKA-R1A activ – activates the PKA-R1A holoenzyme complex; P00514+P68181; PKA-R1A dissociation, Cy5-IP20 fluorescence polarization; scaled: DMSO 0%, 113 µM cGMP 100%; activation, % at 11.4 µM; 340,000 compounds, 0.083% hits; AID 504707;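 active = percent activation above the mean of all tested compounds plus 3 SD, cut at about 19% in these data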;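 note: higher means more PKAc released from R1A so a rise in polarization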
PKA-R2B act – PKA-R2B complex activation; P22694+P31323; PKA-R2B holoenzyme dissociation, Cy5-IP20 fluorescence polarization; R2B truncated from residue 108, S112A mutant; 0% DMSO only, 100% 113 µM cGMP; activation, % at 11.4 µM; 340,000 compounds, 0.079% hits;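 active = activation above a cutoff set at the mean over all compounds plus 3 SD, cut at about 18% in these data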;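 note: higher means more holoenzyme dissociation and a rise in polarization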
Target sequence (P31323 whole entry, looked up, other chains not shown, the tested form may be a part): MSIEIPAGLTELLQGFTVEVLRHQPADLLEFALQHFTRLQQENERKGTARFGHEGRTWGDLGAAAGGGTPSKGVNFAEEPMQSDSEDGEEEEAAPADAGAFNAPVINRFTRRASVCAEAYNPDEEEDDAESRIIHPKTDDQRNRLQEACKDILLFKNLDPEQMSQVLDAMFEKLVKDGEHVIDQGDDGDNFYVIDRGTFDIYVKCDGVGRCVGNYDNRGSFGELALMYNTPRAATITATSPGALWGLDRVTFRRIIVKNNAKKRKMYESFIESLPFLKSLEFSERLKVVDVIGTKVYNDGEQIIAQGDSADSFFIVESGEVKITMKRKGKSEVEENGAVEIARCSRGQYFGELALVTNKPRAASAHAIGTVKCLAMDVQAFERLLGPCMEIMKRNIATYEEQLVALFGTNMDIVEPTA
ANO1 block – blocks the mouse calcium-activated chloride channel TMEM16A; Q8BHY3; AID 588511; 310,000 compounds, 1.2% hits; normalized B-score (activity score, 25-100; higher = stronger inhibition) at 10 µM; HEK293 TMEM16A/YFP iodide influx fluorescence, ionomycin;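 active = ratio plate-corrected score three or more library SD toward inhibition, starting fluorescence score within five deviations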;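 note: score derived from kinetic fluorescence span divided by baseline fluorescence per well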
CHT block – inhibitors of human choline transporter CHT | CHT-expressing cells, membrane potential dye, choline response; active compounds read low | B-score at 10 µM | 310,000 compounds, 0.86% hits;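 active = B-score over 3 SD under the library average, and starting fluorescence ratio not unusually high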;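 note: choline stimulus applied at its EC90 after an EC20 pre-addition; B-score computed on integrated fluorescence ratio after choline addition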
CHT PAM – allosterically activates the human high affinity choline transporter | Q9GZV3 | CHT-expressing cells, membrane potential dye, choline EC20; active compounds read high; LV-AA mutant CHT in HEK293 cells | B-score at 10 µM | 310,000 compounds, 0.49% hits;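 active = initial fluorescence not abnormally high and integrated response B-score, plate-corrected, over 3 SD above library mean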
ANO1 activ – activates or potentiates the mouse TMEM16A chloride channel; B-score at 10 µM; AID 623877; 340,000 compounds, 0.3% hits; HEK293 TMEM16A/YFP-H148Q/I152L, iodide quench fluorescence; active compounds read low; Q8BHY3;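 active = fluorescence-ratio B-score plate-corrected deviation score at least 3 library SD below zero, with starting fluorescence score within 5 deviations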;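 note: channel opened by trigger with iodide after compound preincubation; score built on the fluorescence ratio of max minus min over baseline; more negative score means more quench and so TMEM16A activation or potentiation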
Hits are given with their value; i = inactive; nt = not tested or not shown.

SMILES	PKA-R1A activ	PKA-R2B act	ANO1 block	CHT block	CHT PAM	ANO1 activ
O=C(O)c1cnn(-c2nc(-c3cccc(F)c3)cs2)c1C(F)(F)F	i	i	i	i	i	i
O=C(COC(=O)c1ccc(O)cc1O)Nc1ccc2c(c1)OCCO2	i	i	nt	nt	nt	-27.8
CCOC(=O)C(C)On1c(-c2ccc(Cl)cc2)nc2ccc([N+](=O)[O-])cc21 (centres undefined)	i	i	100	i	i	i
CCOC(=O)C1(Cc2ccc(Cl)cc2)CCN(Cc2cn(CC)nc2C)CC1	i	i	i	i	i	i
Cc1oc(-c2ccc(Cl)cc2)nc1CN1CCC(C(=O)NCCCN2CCOCC2)CC1	i	i	i	i	i	i
CN(CC(=O)Nc1ccc(Cl)c(S(=O)(=O)N2CCOCC2)c1)C(=O)c1ccc(C#N)cc1	i	i	nt	nt	nt	i
O=C(Cc1ccc(Br)c2ccccc12)N/N=C/c1ccccn1	i	i	25	i	i	i
CC(C)(C)n1nnnc1C(c1ccc(F)cc1)N(Cc1ccc(F)cc1)Cc1ccco1 (centres undefined)	i	i	i	i	i	-5.1
CCOC(=O)c1ccc(NC(=O)NCc2cccnc2)cc1	i	i	i	i	i	i
COC(=O)[C@]1(CC(C)C)N[C@H](c2ccc(-c3cccc(Cl)c3)cc2)[C@@H]2C(=O)N(C)C(=O)[C@@H]21	i	i	i	i	i	-8.6
Cc1noc(C)c1CSCC(=O)N1CCN(c2ccc([N+](=O)[O-])cc2)CC1	i	i	25	i	i	i
Clc1ccc(/C=C/c2nc3ccccc3[nH]2)cc1	i	i	i	i	i	i
CCCCCCCCNC(=O)c1ccc(C)cc1	nt	nt	i	i	i	nt
CNC(=S)N(CCCN(C)C)Cc1cc2cc3c(cc2[nH]c1=O)OCCO3	i	i	i	i	i	i
COc1ccccc1OCC(=O)NCC(c1cccs1)N1CCOCC1 (centres undefined)	i	i	i	i	i	i
CN1/C(=C\C(=O)COC(=O)Cn2nnc(-c3ccccc3)n2)C(C)(C)c2ccccc21	i	i	25	i	i	i
Cc1cc(CN(C)C(=O)c2ccc3nc(Cc4ccccc4F)oc3c2)on1	i	i	i	i	i	i
Cc1cc(NCCCn2ccnc2)n2nc(C)c(-c3ccc(Cl)cc3)c2n1	i	i	i	-5.1	i	i
COCCNC(=S)Nc1ccc2nc(N3CCOCC3)cc(C)c2c1	i	i	i	i	i	i
Nc1nc2c(s1)CC(c1ccccc1)CC2 (centres undefined)	i	i	25	i	i	i
CC(C)N1CCC2(CC1)N=C(c1ccc3c(c1)OCO3)CC(c1cc(Cl)ccc1O)N2 (centres undefined)	i	i	i	-6.89	i	i
Cc1ccc2c(CN(C)Cc3ccc(Cl)cc3Cl)cc(=O)oc2c1	i	i	i	i	i	i
OCCNc1nc2ccccc2nc1NCCO	i	i	i	i	i	i
Oc1ccc(NCc2cccc(OCc3ccc(F)cc3)c2)cc1	i	i	25	i	i	i
S=c1[nH]nc(C2CCCCC2)n1/N=C/c1cccc(Cl)c1Cl	i	i	i	i	i	i
COc1ccccc1N1C(=O)c2cccc3c(C(=O)O)ccc(c23)C1=O	i	i	i	i	i	i
COc1ccc(C(=O)CCC(=O)N2CCN(c3cc(C)ccc3C)CC2)cc1	i	i	i	i	i	-5.77
O=C(O)CSCC(=O)Nc1ccccc1SCCS(=O)(=O)c1ccc(Cl)cc1	i	i	i	i	i	i
O=C(Nc1ccccc1)c1ccc(CN2CCc3ccccc3C2)cc1	i	i	i	i	i	i
Cc1ccc(OCCn2cc(C#N)c3ccccc32)cc1	i	i	100	i	i	i
